About 17,000 (5.5%) of roughly 310,000 compounds were called active. Roughly 11% stayed inconclusive and do not appear here. The call rests on the fitted dose curve; in most records, active means well fitted inhibition curve with a large enough effect; inconclusive means small, poorly fitted or top-dose-only effect, or effect the other way; inactive means no such curve, though single readings can be large or run the other way. This excerpt belongs to a sample that is enriched for actives.
Each compound was assayed against Nuclear receptor ROR-gamma (Mus musculus) (UniProt P51450) (assay: qHTS for inhibitors of ROR gamma transcriptional activity). Conditions: Drosophila S2 Gal4-RORgamma UAS-luciferase reporter, 20 h; series mostly up to 53.6 µM; activity change, negative = inhibition: at the top concentration.
Summary of the method: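 Stably transfected Drosophila Schneider cells are the test system, with ROR gamma fused to Gal4 and luciferase under UAS control; luminescence is read after 20 hr of 700 uM copper sulfate induction at ambient temperature.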
Further: nearly all actives have a fitted effect of over 60% in size.
On the % scale 0 is the no-effect control and ±100 the full control effect; potency means the concentration at half of the fitted maximal effect.

Sequence of Nuclear receptor ROR-gamma (Mus musculus) (P51450 whole entry, looked up, the tested form may be a part): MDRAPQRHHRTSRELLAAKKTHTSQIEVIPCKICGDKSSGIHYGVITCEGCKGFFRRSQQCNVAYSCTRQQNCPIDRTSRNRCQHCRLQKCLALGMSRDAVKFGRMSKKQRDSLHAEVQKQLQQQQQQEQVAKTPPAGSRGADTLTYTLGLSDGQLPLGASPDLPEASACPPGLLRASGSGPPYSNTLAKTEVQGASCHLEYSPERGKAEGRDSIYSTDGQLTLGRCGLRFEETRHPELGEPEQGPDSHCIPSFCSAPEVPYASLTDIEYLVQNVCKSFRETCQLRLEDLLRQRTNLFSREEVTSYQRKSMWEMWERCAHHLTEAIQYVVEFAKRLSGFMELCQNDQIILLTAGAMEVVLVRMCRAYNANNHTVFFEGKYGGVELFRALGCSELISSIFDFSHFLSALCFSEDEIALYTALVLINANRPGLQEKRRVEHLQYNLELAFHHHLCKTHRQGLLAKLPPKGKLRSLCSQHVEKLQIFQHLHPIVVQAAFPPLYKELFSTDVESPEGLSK

| SMILES | activity change, negative = inhibition | Potency |
| --- | --- | --- |
| COc1ccc2nc(Nc3nc4ccc(NC(C)=O)cc4s3)sc2c1 | – | 2.82 µM (active) |
| COc1cc(/C=N/O)cc(Br)c1OCc1cccc(Cl)c1 | – | 10 µM (active) |
| Nc1ncc(CN2CCCC(C(=O)Nc3ccc(-c4ccco4)cc3)C2)cn1 (stereo not given) | -10.1% (inactive) | – |
| O=C(O)c1ccccc1C(=O)NC1=NN(c2ccccc2)CC1 | 3.73% (inactive) | – |
| COc1ccc(-c2nc3c(s2)CCc2onc(-c4ccc(OC)cc4)c2-3)cc1 | 10.8% (inactive) | – |
| CCC(O)CNc1nc(-n2nc(C)cc2C)nc2sc3c(c12)CC(C)(C)OC3 (stereo not given) | – | 1.58 µM (active) |
| N#Cc1ccc(CSc2ncccn2)cc1 | -36.2% [at 1.91 µM] (inactive) | – |
| C/C(=N\NC(=S)NC1CCCCC1)c1ccc(C)o1 | – | 0.631 µM (active) |
| Cc1ccc(C(=O)N/C(=C\c2cn(C)c3ccccc23)C(=O)N2CCN(C)CC2)cc1 | 3.55% (inactive) | – |
| CC(=O)NCCc1nc2cc(NC(=O)c3ccccc3)ccc2n1C | -25.2% (inactive) | – |
| CC1CCN(C(=O)Cn2nnnc2CN2CCOCC2)CC1 | -26.6% (inactive) | – |
| CC(=O)NCCC(=O)Nc1nc(-c2ccc3c(c2)OCCO3)cs1 | 9.31% (inactive) | – |
| COc1ccc(C(C(=O)NCC2CCCO2)N(C(=O)Cn2nnc3ccccc32)c2ccc(NC(C)=O)cc2)cc1OC (stereo not given) | -6.87% (inactive) | – |
| Cn1c(CNC(=O)C(C)(C)C)nc2ccccc21 | 20.1% [at 0.365 µM] (inactive) | – |
| O=C(NN=C1CCC(=NNC(=O)c2cccnc2)CC1)c1cccnc1 | -37.9% (inactive) | – |
| O=c1[nH]cnc(O)c1C(c1ccc(F)cc1)c1c(O)nc[nH]c1=O | -1.37% (inactive) | – |
| Fc1ccc(-c2ccc(NCCN3CCOCC3)nn2)cc1 | 20% (inactive) | – |
| CC(=O)c1cc(CN2CCC(C(=O)Nc3cccc(-c4cscn4)c3)CC2)cs1 | 0% (inactive) | – |
| COc1cccc(OC)c1C(=O)Nc1c(C(=O)N2CCN(c3ccccn3)CC2)oc2ccccc12 | 26.4% (inactive) | – |
| COc1cccc(CNC(=O)C2CCCN(c3ncnc4c3nc3n4CCCCC3)C2)c1 (stereo not given) | -14.6% (inactive) | – |
| COc1ccc(CCNC(=O)C(=O)NCC2OCCN2S(=O)(=O)c2ccc(F)cc2)cc1OC (stereo not given) | 23.6% (inactive) | – |
| COc1cccc(NC(=O)CN(C)C(=O)c2ccccc2CCc2ccccc2)c1 | 30.3% (inactive) | – |
| COCCNc1ccc(-c2n[nH]c(=O)c3ccccc23)cc1[N+](=O)[O-] | -3.41% (inactive) | – |
| CC(=O)N1CCCc2cc(S(=O)(=O)N3CCCC(C(=O)N4CCN(c5cccc(Cl)c5)CC4)C3)ccc21 (stereo not given) | – | 5.62 µM (active) |

| SMILES | activity change, negative = inhibition | Potency |
| --- | --- | --- |
| O=C(Nc1cccc(-c2cccc(Cl)c2)c1)C1CCN(C2CCC2)CC1 | -24.5% (inactive) | – |
| CCN(CC)CCn1cnc2c1c(=O)[nH]c(=O)n2Cc1ccccc1 | 26% (inactive) | – |
| COc1cccc(NC(=O)CSc2nnc(Cc3ccc(OC)c(OC)c3)o2)c1 | -8.74% (inactive) | – |
| CCCc1[nH]nc2c1C(c1ccc(Br)s1)C(C#N)=C(N)O2 (stereo not given) | – | 12.6 µM (active) |
| CCNC(=O)CCc1nc(-c2ccc(C(C)(C)C)cc2)no1 | – | 0.0447 µM (active) |
| CCCNC(=O)COc1coc(CN2CCN(Cc3ccccc3)CC2)cc1=O | -15.2% (inactive) | – |
| CCOc1ccc(N/C(N)=N/c2nc(C)c(C)c(=O)[nH]2)cc1 | 0.457% (inactive) | – |
| COc1cccc(NC(=O)CN(C)C(=O)Cc2ccc(Cl)cc2Cl)c1 | 3.05% (inactive) | – |
| O=C(N/C(=C\c1ccc([N+](=O)[O-])cc1)C(=O)N1CCOCC1)c1cccc(Br)c1 | 18.2% (inactive) | – |
| CCOc1ccccc1NC(=O)CCc1nnc2ccc(NCc3ccco3)nn12 | 0.872% (inactive) | – |
| CN(C(=O)CC1C(=O)NCCN1Cc1ccc2ccccc2c1)C1CCOCC1 (stereo not given) | -9.24% (inactive) | – |
| COc1cc(C(=O)NCC2(c3ccccc3)CCCC2)ccc1OC(C)C | -1.02% (inactive) | – |
| O=C(NCCCN1CCCCC1)C1CC(=O)N(CCc2ccccc2)C1 (stereo not given) | -16.4% (inactive) | – |
| C/C(CC(=O)Nc1ccc(N(C)C)cc1)=N\NC(=O)c1ccccc1F | -23% (inactive) | – |
| Cc1ccc(C(=O)N/C(=C\c2cn(S(=O)(=O)N(C)C)c3ccccc23)C(=O)N2CCCC2)cc1 | 12.2% (inactive) | – |
| Cc1ccc(SC(C)C(=O)NCc2ccc(F)cc2)cc1 (stereo not given) | -34% (inactive) | – |
| c1ccc(-c2cc(-c3ccccc3)[nH]n2)cc1 | 14.3% (inactive) | – |
| CCOC(OCC)c1ccc(/C=C\c2nccc(N)n2)cc1 | -4.15% (inactive) | – |
| CCn1cc(/C=C(\NC(=O)c2ccc(C)cc2)C(=O)NCCN2CCOCC2)c2ccccc21 | 6.77% (inactive) | – |
| COc1cccc(C2c3[nH]c4ccccc4c3CCN2Cc2cccc(C)n2)c1 (stereo not given) | – | 12.6 µM (active) |
| NC(=O)c1c(NC(=O)c2ccccc2)sc2c1CCCC2 | -16.4% (inactive) | – |
| CCc1cccc(C)c1N1C(=O)CN(Cc2ccccc2)C1=S | -15.2% (inactive) | – |
| O=S(=O)(NCc1ccc(Cl)cc1Cl)c1cccs1 | -12.9% (inactive) | – |
| CCCCN(CCCC)CCCNC(=O)CN1C(=O)COc2ccc(S(=O)(=O)N3CCC(C)CC3)cc21 | -34.4% (inactive) | – |

| SMILES | activity change, negative = inhibition | Potency |
| --- | --- | --- |
| CCCn1c(C(Cc2ccccc2)NC(=O)COC)nc2ccccc21 (stereo not given) | -6.17% (inactive) | – |
| COCn1c(C(O)c2ccccc2)cc2ccccc21 (stereo not given) | 14.4% (inactive) | – |
| COC(=O)c1cc(OCC(=O)NC2CCCc3ccccc32)cc(C(=O)OC)c1 (stereo not given) | -9.26% (inactive) | – |
| COc1ccc2oc(C(=O)NCC(Cc3ccccc3)N(C)C)c(C)c2c1 (stereo not given) | -17.4% (inactive) | – |
| COCCNC(=O)c1ccc(Cn2c(SCC(=O)NCC3CCCO3)nc3ccc(Br)cc3c2=O)cc1 (stereo not given) | 5.53% (inactive) | – |
| O=C(N[C@@H](Cc1ccccc1)C(=O)OCc1ccccc1)c1nc[nH]c1C(=O)N[C@@H](Cc1ccccc1)C(=O)OCc1ccccc1 | – | 10 µM (active) |
| CC1CCCCN1C(=S)NCc1ccccc1 (stereo not given) | -121% (inactive) | – |
| CCCn1nnnc1NC(=O)COc1ccc(Cl)cc1C | – | 0.891 µM (active) |
| COc1cc(OC)c(NC(=O)C2CCCN2C(=O)OCc2ccccc2)cc1Cl (stereo not given) | -3.37% (inactive) | – |
| COc1cccc(/C=C2\C=C(c3ccc(C)cc3)OC2=O)c1OC(C)=O | -1.83% (inactive) | – |
| COC(=O)c1ccccc1NC(=S)NC(=O)c1ccccc1F | – | 12.6 µM (active) |
| O=C(N/N=C/c1ccccn1)c1cccc(NC(=O)c2ccc(Cl)cc2)c1 | -27.8% (inactive) | – |
| Cc1ccc(C)c(OCCC(=O)OCC(=O)N2CCN(c3ccccc3)CC2)c1 | 22.2% (inactive) | – |
| CN(C)c1ccc(/C=C/C(=O)c2ccc(O)cc2)cc1[N+](=O)[O-] | – | 1.41 µM (active) |
| Fc1cc(F)c2nc(N3CCOCC3)sc2c1 | 30.4% (inactive) | – |
| Cc1ccc(C)c(C(C)NC(=O)C2CCCO2)c1 (stereo not given) | -25% (inactive) | – |
| Cc1ccnc(N2C(=O)c3ccc([N+](=O)[O-])cc3C2=O)c1 | -16.3% (inactive) | – |
| N#Cc1c(N2CCCCC2)nc(N)c2c(N)nc(SCC(=O)O)cc12 | – | 3.98 µM (active) |
| O=C(Nc1cn(-c2ccccc2)nc1-c1ccccc1)c1ccccc1 | 28.8% (inactive) | – |
| Cc1cccc(NC(=O)COC(=O)CCc2ccccc2)c1C | -18.4% [at 1.91 µM] (inactive) | – |
| Cc1ccc(CNC(=O)C2CCCN2S(=O)(=O)c2ccc3c(c2)C(C)(C)C(=O)N3C)cc1 (stereo not given) | -3.5% (inactive) | – |
| CN(C)c1ccc(/C=C2\NC(=S)N(Cc3ccccc3)C2=O)cc1 | – | 5.01 µM (active) |

— PubChem BioAssay AID2551 (National Center for Advancing Translational Sciences (NCATS), 2010)
